Test results taken from PubChem BioAssay AID932 (The Scripps Research Institute Molecular Screening Center, 2007).
Out of some 200,000 compounds screened, about 5,100 (2.5%) were called active. This is one part of a sample in which actives are shown more often than they occur.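 How the source made its calls: active means activation above the screen-wide mean activation plus 3 SD (cut at about 130% in these data); inactive means the rest.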

Experiment: STAT1 signaling activators, primary screen, cell-based, HTS, luciferase reporter (AID 932);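 further: raw ratio to IFN-gamma control signal so 100% means no change and 0% no light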
Conditions: NIH 3T3 STAT1-luciferase reporter, IFN-gamma, luminescence; at 5.5 µM; stronger effect = higher value; 100% = IFN-gamma alone, no compound

Structure (SMILES)	activation (% of control)
O=C(NC1=NCCS1)[C@H](Cc1ccccc1)N1C(=O)c2ccccc2C1=O	107% (inactive)
CSCCC(=O)N1CCCC(CNC(=O)c2ccccc2Cl)C1 (centres undefined)	96.7% (inactive)
CCc1nnc(NC(=O)Cc2cccs2)s1	98.1% (inactive)
N=c1c2c(-c3ccccc3)c(-c3ccccc3)n(Cc3ccccc3)c2ncn1CCCO	102% (inactive)
COc1ccc(Nc2nc(-c3ccccc3)cs2)cc1	142% (active)
Cc1ccc(NC(=O)CSc2nnc(COc3ccccc3C)o2)cc1	103% (inactive)
COc1ccc(C2(CNC(=O)Cc3ccc(OC)c(OC)c3)CCCC2)cc1	94.7% (inactive)
CN(C)N(C)C(=O)C(O)(c1ccccc1)c1ccccc1	93.5% (inactive)
O=C(NCc1cccs1)c1cc(-c2ccccn2)nc2ccc(Br)cc12	106% (inactive)
Cc1cc(-c2n[nH]c(=S)n2-c2ccc(C)c(C)c2)no1	90.1% (inactive)
Cn1cc(CN2CCC(C(O)CCc3ccccc3)CC2)c(-c2ccccc2F)n1 (centres undefined)	97.4% (inactive)
CC(C)NC(=O)/C(C#N)=C\c1ccc(N(C)C)c(Br)c1	100% (inactive)
O=c1c(-c2ccccc2)coc2cc(O)ccc12	137% (active)
Cc1ccc(C(=O)/C=C/Nc2ccc(S(=O)(=O)Nc3onc(C)c3C)cc2)cc1	142% (active)
COc1ccc(NC(=O)/C(C#N)=C\c2cc(OC)c(OCc3ccc(C(=O)O)cc3)cc2Br)cc1	96.6% (inactive)
CCC(=O)NC(=Nc1nc2ccccc2s1)NC(=O)CC	180% (active)
Cc1cccc(S(=O)(=O)CC(=O)Nc2nc(-c3ccccc3)cs2)c1	105% (inactive)
CCOc1ccc2nc(C(=O)N3CCCC(C)C3)sc2c1 (centres undefined)	153% (active)
O=C(c1cccc(C(=O)N2CCc3ccccc32)n1)N1CCc2ccccc21	95.1% (inactive)
O=C1N=C(N2CCOCC2)S/C1=C\C=C/c1ccccc1	141% (active)
CC(=O)c1cnc(-c2ccccc2)s1	116% (inactive)
O=C1CN(C(=O)COC(=O)c2cnc(Cl)c(Cl)c2)c2ccccc2N1	92.8% (inactive)
CC(=O)c1cc(C#N)c(SCC(=O)C(C)(C)C)nc1C	140% (active)
COCCCNC(=S)N1CCCC(c2nc3cc(C)c(C)cc3[nH]2)C1 (centres undefined)	140% (active)
COc1ccc(/C=N/NC(=O)C(C)N(c2ccc(OC)cc2)S(C)(=O)=O)cc1 (centres undefined)	100% (inactive)

Structure (SMILES)	activation (% of control)
CC(N=Cc1nc(-c2ccccc2)oc1O)c1ccccc1 (centres undefined)	104% (inactive)
CCOc1ccc(S(=O)(=O)Nc2ccncc2)c(C)c1C	97% (inactive)
Cc1cc(C)nc(N2CCC(C(=O)Nc3ccc4c(c3)OCCO4)CC2)n1	101% (inactive)
O=C(NCc1ccccn1)c1cc(Br)ccc1Cl	104% (inactive)
O=C(CNC(=O)COc1ccccc1)NCCc1ccccn1	104% (inactive)
C=CCN(c1ccc(Cl)cc1)S(=O)(=O)c1cccc(C(=O)OCC(=O)N(C)C)c1	97.2% (inactive)
COc1ccc(CCNC(=O)CN(c2ccccc2)S(C)(=O)=O)cc1	98% (inactive)
COc1ccc(C2CC(c3cccs3)=Nc3ccccc3S2)cc1OC (centres undefined)	106% (inactive)
COc1ccc(-c2nc3n(c2Br)CCC3)cc1	131% (active)
Cc1cccc(NC(=O)c2cc(N3C(=O)CCC3=O)ccc2Cl)n1	98.4% (inactive)
Cc1ccc(NC(=O)c2csc3c2CCCC3)cc1	176% (active)
COCCOC(=O)c1c(C)oc2cc(Br)c(OCC(N)=O)cc12	94.5% (inactive)
COc1ccc(C2COC(=O)C2=N)c(NC(=O)c2ccccc2)c1 (centres undefined)	107% (inactive)
COc1cccc(/C=N/NC(=O)C(=O)N2CCCC2)c1	99% (inactive)
CCOC(=O)N1CCN(C(=S)Nc2ccc(C)cc2C)CC1	96.2% (inactive)
CCN(CCn1cccn1)C(=O)CC1C(=O)NCCN1Cc1cccc(OC)c1OC (centres undefined)	96.3% (inactive)
CCOC(=O)c1ccccc1N1C(=O)C2Sc3[nH]c(=O)sc3C(/C=C/c3ccccc3)C2C1=O (centres undefined)	114% (inactive)
Cc1cc(N/C=C\C(=O)c2ccc(Cl)c(Cl)c2)no1	135% (active)
Cc1ccc(/C=N/NC(=O)Cn2ccc(C(F)(F)F)n2)o1	94.7% (inactive)
O=C(O)/C=C\C(=O)Nc1ccc(OCc2ccccc2)cc1	120% (inactive)
Nc1nnnn1CC(=O)N/N=C/c1ccc(-c2cccc(Cl)c2)o1	94.7% (inactive)
COc1ccc(OC)c2[nH]c(=O)c(CCNC(=O)C(=O)c3c[nH]c4ccccc34)cc12	95.3% (inactive)
COc1ccc2oc(-c3cccc(NC(=O)CSc4ccc(Cl)cc4)c3)nc2c1	163% (active)
Cc1ccc(NC(=O)CN(C)CC(=O)Nc2cccc(F)c2)cc1[N+](=O)[O-]	67.3% (inactive)
Cc1occc1C(=O)NNC(=S)NCC(C)C	102% (inactive)

Structure (SMILES)	activation (% of control)
O=C(Nc1ccccc1Cl)/C(Cl)=C(\Cl)S(=O)c1ccccc1 (centres undefined)	201% (active)
O=C(/C=C/c1ccco1)Nc1cccc(-c2nc3ccccc3[nH]2)c1	119% (inactive)
COc1cccc(C(=O)Nc2ccc(N3CCCC3)cc2)c1	127% (inactive)
COc1ccc(N=Cc2c(O)[nH]c3ccccc23)cc1OC	145% (active)
O=C(CSc1nnc(-c2ccco2)n1Cc1ccccc1)NC(=O)NCc1ccco1	101% (inactive)
CC(=O)c1sc(NC(=O)CCCOc2ccccc2C)nc1C	105% (inactive)
CCCc1c(C)nc2c(Br)cccc2c1Cl	97.5% (inactive)
Cc1ccc(-n2c(SCC(=O)N3c4ccccc4Sc4ccccc43)nnc2-c2ccncc2)cc1	109% (inactive)
CN1CCN(S(=O)(=O)c2ccc(NC(=O)c3ccco3)cc2)CC1	98.8% (inactive)
CC1CCCCC1NC(=O)CN1CCC(O)(c2ccc3c(c2)OCO3)CC1 (centres undefined)	102% (inactive)
CCOc1ccc2c(c1)C(c1ccc(C)cc1)=NNC(c1ccc(C)cc1)=N2	131% (active)
CCn1nc(C(=O)OCC(=O)N2c3ccccc3CC2C)c2ccccc2c1=O (centres undefined)	94.7% (inactive)
COc1ccc(-n2cnc3cc(C(=O)NC4CCCC4)ccc32)cc1	110% (inactive)
CCOC(=O)c1cccc(NC(=O)CCOc2ccccc2)c1	97.3% (inactive)
CCc1ccc(NC(=O)CC2C(=O)NCCN2C(=S)Nc2ccccc2)cc1 (centres undefined)	100% (inactive)
Cc1cc(C2=NNC(=Nc3ccc(S(=O)(=O)N4CCOCC4)cc3)SC2)c(C)n1CC1CCCO1 (centres undefined)	99.8% (inactive)
COc1ccc(-c2noc(CSc3ccc(C)cc3)n2)cc1	102% (inactive)
Cc1nc2ccc(C(=O)O)cc2[nH]1	96.9% (inactive)
CN(Cc1ccccc1)C(=O)CCc1ccccc1	104% (inactive)
COC(=O)C1=C(N)Oc2c(oc(CO)cc2=O)C1c1c(F)cccc1Cl (centres undefined)	95.5% (inactive)
COc1ccc(NC(=O)c2ccc(C#CC(C)(C)O)cc2)cc1	106% (inactive)
CC(=O)NS(=O)(=O)c1ccc(NC(=O)C2C3C=CC(C3)C2C(=O)O)cc1 (centres undefined)	99.5% (inactive)
CCc1ccc(/C=C2\SC(N3CCOCC3)=NC2=O)cc1	103% (inactive)
O=C(COC(=O)CC1CC2CCC1C2)NC(=O)NC1CCCC1 (centres undefined)	101% (inactive)
COc1ccccc1C(=O)CSc1cccc[n+]1[O-]	105% (inactive)

Structure (SMILES)	activation (% of control)
O=C(CN1CCN(c2ccc(O)cc2)CC1)NC1CCCc2ccccc21 (centres undefined)	101% (inactive)
COc1cc(/C=N/O)ccc1OCc1ccc([N+](=O)[O-])cc1	206% (active)
COc1ccc(NC(=O)CN2C(=O)C(c3ccccc3)=NC23CCCCCC3)cc1OC	104% (inactive)
COc1ccc2c(c1)CCc1c(C(=O)N3CCc4ccccc4C3)noc1-2	96.8% (inactive)
Cn1c(=NC(=O)C2CC2)sc2cc(F)cc(F)c21	108% (inactive)
O=C(O)c1ccc(NC(=O)c2cccs2)cc1	98.1% (inactive)
CCN1CCc2nc(NC(=O)c3cc(F)c(F)cc3Cl)sc2C1	111% (inactive)
CCOc1cc(NC(=S)NCc2ccco2)c(OCC)cc1NC(=O)c1ccco1	94.2% (inactive)
O=C(NCc1ccccn1)Nc1ccc(F)cc1	108% (inactive)
O=C(COC(=O)c1ccc2c(c1)OCCO2)NCc1ccccc1	101% (inactive)
COCCCNC(=S)N(Cc1ccccc1)Cc1ccc(F)cc1	90% (inactive)
N#CC(=C1CCCC1)c1nc(-c2ccc(Cl)cc2)cs1	110% (inactive)
Cc1nc2ccc(NC(=O)C(F)(F)F)cc2o1	95.8% (inactive)
Cc1ccc(-c2csc(NC(=O)c3cccs3)n2)cc1	123% (inactive)
COCCn1c(C)cc(C2=NNC(=Nc3ccc(F)cc3)SC2)c1C	133% (active)
Cc1ccc(NC(=O)c2oc(=O)c3ccccc3c2-c2ccccc2)c(C)c1	97.1% (inactive)
COc1ccc2c(c1)CCc1c(C(=O)N3CCCC3)noc1-2	131% (active)
CC(C)(C)C1CCC(=NNC(=O)c2ccc(Br)o2)CC1 (centres undefined)	121% (inactive)
CC1(C)C(c2cccs2)=[N+]([O-])C2(CCCCC2=O)N1O (centres undefined)	105% (inactive)
C=CCNC(=O)COC(=O)c1ccccc1C(=O)N(C)C1CCCCC1	95.6% (inactive)
CCCNC(=S)N1CCCC(c2nc3ccccc3[nH]2)C1 (centres undefined)	94.6% (inactive)
Cc1ccoc1C(=O)Nc1cccc(Oc2ccccc2)c1	137% (active)
O=C(Nc1ccc(F)c([N+](=O)[O-])c1)C1CC(=O)N(Cc2ccccc2)C1 (centres undefined)	95.9% (inactive)
Cc1ccc(NC(=O)O/N=C/c2cccc([N+](=O)[O-])c2)cc1	113% (inactive)
